Drawing on PubChem BioAssay AID1626 (SRMLSC, 2009), this text covers inhibition for 101 molecules.

In all, about 220,000 compounds went through this assay and about 2,000 (0.91%) were called active. About 2% were inconclusive and are not listed. Rule as the data show it: inconclusive = inhibition above about 80% without an active follow-up result; inactive = below that; test concentration not stated here. A selection follows. Entries with a potency or affinity are not part of this list.

The test is described as follows: M. tuberculosis H37Rv growth inhibitors, H37Rv strain (AID 1626).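 Also: bacteria incubated seven days before Alamar blue readout; 0% = bacteria only wells and 100% = bacteria with antibiotic wells.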 The following applies: active compounds read high, concentration not given here.
Usually inhibition stands for the drop in the measured response relative to a control, in per cent. Regarding `COc1ccccc1NC(=O)c1cc2ccccc2nc1C`, the inhibition is 2.95% (inactive).

`O=C(COc1ccc2c(-c3ccccc3)cc(=O)oc2c1)NCc1cccs1`: the inhibition was 1.19% (inactive).

Take `CCCc1cc(=O)oc2cc(OCC(=O)NCc3cccs3)ccc12`: the inhibition is 7.98% (inactive).

On to `COc1ccc(Cn2ccnc2CO)cc1[N+](=O)[O-]`, for which the inhibition is -1.53% (inactive).

Take `COc1ccc(-c2cc(C(=O)Nc3ccc(O)cc3)c3ccccc3n2)cc1OC`: the inhibition was 14.5% (inactive).

As to `COc1cccc(-c2cc(C(=O)Nn3cnnc3)c3ccccc3n2)c1`, the inhibition was 2.95% (inactive).

On to `O=C(NC(=S)Nc1ccccc1)c1cc(-c2ccccc2)nc2ccccc12`, for which the inhibition is -4.77% (inactive).

Turning to `O=C(O)c1cc(-c2ccccc2)nc2ccccc12`, the inhibition is -5.49% (inactive).

As for `O=C(Nc1nc2ccccc2s1)c1cc(-c2ccco2)nc2ccccc12`, the inhibition is 13.9% (inactive).

Regarding `COc1ccc(-c2cc(C(=O)Nc3nc4c(C)cccc4s3)c3ccccc3n2)cc1OC`, the inhibition is 12.1% (inactive).

On to `O=C(C[n+]1ccccc1)Nc1c(Cl)cc(Cl)cc1Cl`, for which the inhibition is -1.93% (inactive).

For the molecule `Cn1cnnc1SCC(=O)Nc1nc(-c2ccccc2)cs1`, the inhibition is -4.7% (inactive).

As for `COc1ccc(NC(=O)CSc2nc3c([nH]c4ccccc43)c(=O)n2C)cc1`, the inhibition was 7.61% (inactive).

Turning to `Cc1ccc(OCC(=O)c2cc(C)n(CC(F)(F)F)c2C)c([N+](=O)[O-])n1`, the inhibition is -2.91% (inactive).

For `N/C(CS(=O)(=O)c1ccccn1)=N\OC(=O)c1ccc(Cl)cc1`, the inhibition was -1.94% (inactive).

As to `Cn1ncc(N)c1C(=O)Nc1cccc(C(F)(F)F)c1`, the inhibition was 4.36% (inactive).

With `O=C(c1cccc(Cl)c1)N1CCC(=O)N(C(COCc2ccccc2)Cc2ccccc2)CC1` (stereo unspecified), the inhibition is -0.16% (inactive).

Consider `CCOC(=O)c1sc2nc3c(SCC(=O)O)cc(C(=O)c4cc(F)ccc4O)cn3c(=O)c2c1C`, for which the inhibition is -5.14% (inactive).

In the case of `CSc1nc(Oc2ccc(F)cc2)c2ccccc2n1`, the inhibition was 8.64% (inactive).

Regarding `CC(=O)Nc1ccc(Oc2nc(-c3ccccn3)nc3ccccc23)cc1`, the inhibition is -12.6% (inactive).

In the case of `CC(=O)Nc1cccc(Oc2nc(-c3ccccn3)nc3ccccc23)c1`, the inhibition was 3.26% (inactive).

In the case of `C/C(=N\Nc1nc(-c2ccccn2)nc2ccccc12)c1ccc(F)cc1`, the inhibition is 67.4% (inactive).

Consider `FC(F)(F)c1cc(Oc2ccc(Cl)cc2)nc(-c2ccccn2)n1`, for which the inhibition was 11.7% (inactive).

Take `Cc1cc(Oc2ccc(Cl)cc2)nc(-c2ccccc2O)n1`: the inhibition is 20.4% (inactive).

As for `COc1ccc(Oc2nc(-c3ccncc3)nc3ccccc23)cc1`, the inhibition was 3.37% (inactive).

As for `Cc1ccc(Oc2nc(C(F)(F)F)nc3ccccc23)cc1`, the inhibition was 9.79% (inactive).

For the molecule `COc1cc(C(=O)c2nccc3cc(OC)c(OC)cc23)c([N+](=O)[O-])cc1OC`, the inhibition is 1.27% (inactive).

In the case of `COc1ccc(Nc2nnc(SCC(=O)/C=C3/N(C)c4ccccc4C3(C)C)s2)cc1`, the inhibition is 10.8% (inactive).

In the case of `CCSc1nnc(-c2ccc(C)cc2)c2ccccc12`, the inhibition was 18.7% (inactive).

For `Cc1onc(-c2ccccc2)c1C(=O)N/N=C/c1cc(Br)c(Br)o1`, the inhibition is -1.13% (inactive).

In the case of `COc1ccc2nc(SCC(=O)NCCc3ccccc3)[nH]c2c1`, the inhibition is 0.98% (inactive).

Take `O=c1[nH]c(SCc2nc3ccccc3n2Cc2ccccc2)nc2ccccc12`: the inhibition was 5.31% (inactive).

In the case of `Fc1ccc(CSc2nncn2NCc2ccccc2)cc1`, the inhibition was -8.84% (inactive).

Turning to `O=C(Nc1cccc(NC(=O)c2cccs2)c1)c1ccc2c(c1)OCCO2`, the inhibition is 4% (inactive).

For the molecule `O=C(NNC1=NCCC1)c1cccc(S(=O)(=O)N2CCCC2)c1`, the inhibition was -1.54% (inactive).

On to `Cc1cccc(N=Cc2c(O)cc(C)oc2=O)c1`, for which the inhibition was 2.51% (inactive).

As to `Cc1cc(C)cc(Oc2ccc(N)cc2)c1`, the inhibition was -4.94% (inactive).

Consider `Nc1ccc(Oc2cccc(Oc3ccc(N)cc3)c2)cc1`, for which the inhibition was 0.76% (inactive).

For the molecule `Brc1ccc2ncc(Br)cc2c1`, the inhibition was 9.05% (inactive).

Regarding `Nc1ccc(Br)cc1C(=O)O`, the inhibition was -3.82% (inactive).

`CCOC(=O)N1CCN(S(=O)(=O)c2ccc3c(c2)CCN3C(=O)CC)CC1`: the inhibition is -14.9% (inactive).

In the case of `CCc1ccccc1NC(=O)c1ccc(Cn2cc([N+](=O)[O-])cn2)cc1`, the inhibition is 2.06% (inactive).

Turning to `CC(C)Cc1nnc(NS(=O)(=O)Cc2ccccc2)s1`, the inhibition is 3.7% (inactive).

As for `COc1ccc(CN(C)C(=O)CCl)cc1`, the inhibition is 17.4% (inactive).

As for `CN(Cc1ccc(Cl)cc1)C(=O)CCl`, the inhibition was 63% (inactive).

On to `CCOC(=O)c1ccc(-n2c(CN3CCOCC3)nc3ccc([N+](=O)[O-])cc3c2=O)cc1`, for which the inhibition is 69.4% (inactive).

On to `CCOC(=O)c1ccc(-n2c(CN3CCN(CC)CC3)nc3ccc([N+](=O)[O-])cc3c2=O)cc1`, for which the inhibition is 64.1% (inactive).

Regarding `CC(C)Sc1nnc([C@@H](N)Cc2ccccc2)o1`, the inhibition was -1.26% (inactive).

With `Cc1ccc(-c2nn(-c3cccc(F)c3)cc2CNCCc2ccncc2)o1`, the inhibition was 8.28% (inactive).

Turning to `Cc1ccc(-c2nn(-c3cccc(F)c3)cc2CNCc2cccnc2)o1`, the inhibition is 12.8% (inactive).

For the molecule `C=CCNC(=O)c1onc(CSc2cc(C)cc(C)c2)c1C(=O)NCC=C`, the inhibition is 4.46% (inactive).

In the case of `O=c1c2cn[nH]c2[nH]c(=S)n1-c1cccc2ccccc12`, the inhibition is 8.18% (inactive).

As for `COc1ccccc1OCC#CCN1CCCCCC1`, the inhibition was 4.4% (inactive).

For the molecule `Cc1ccc(NC2=NCC(Cc3ccc(Br)cc3)S2)cc1` (stereo unspecified), the inhibition was 44.8% (inactive).

Turning to `COc1ccc(NC2=NCC(C)S2)cc1` (stereo unspecified), the inhibition is 5.03% (inactive).

Take `CC1=C(C#N)C(NC(=O)C(C)(C)C)(C(F)(F)F)C(=O)N1` (stereo unspecified): the inhibition is -1.62% (inactive).

Turning to `CCOC(=O)CN(Cc1sccc1C)C(=O)Nc1ccc(OCC)cc1`, the inhibition was 3.69% (inactive).

In the case of `CSc1ccc(/C=C(/Sc2nnc(-c3ccccc3)o2)C(=O)O)cc1`, the inhibition was -6.84% (inactive).

Regarding `CCOC(=O)c1cccc(NC(=O)/C=C/c2ccc([N+](=O)[O-])cc2)c1`, the inhibition was 22.2% (inactive).

With `CCCCCC/C(=N/O)c1ccccn1`, the inhibition was -3.95% (inactive).

For `CCCCCC(=O)N/N=C(\C)c1ccccn1`, the inhibition was 1.4% (inactive).

Regarding `COc1ccc(Cl)cc1-c1n[nH]c(=S)n1C1CCCCC1`, the inhibition was 0.84% (inactive).

In the case of `Cc1ccccc1-c1ncc(CN2CCC(CO)(CCCc3ccccc3)CC2)cn1`, the inhibition was 69.6% (inactive).

Regarding `CC(=O)c1cccc(CN2CCC(CO)(CCCc3ccccc3)CC2)c1`, the inhibition is 3.9% (inactive).

As for `N#C/C(=C(/O)c1cccs1)c1nnc2n1CCCCC2`, the inhibition was -5.04% (inactive).

With `Cc1ccc(S(=O)(=O)N2CCCC(C(=O)N(Cc3cccs3)C3CC3)C2)cc1` (stereo unspecified), the inhibition was -4.95% (inactive).

As for `CSCCC(NC(=O)c1ccc(C(C)(C)C)cc1)C(=O)O` (stereo unspecified), the inhibition was 0.53% (inactive).

For the molecule `O=C(COc1ccc(OCc2ccccc2)cc1)NN=C1CCCC1`, the inhibition was 7.98% (inactive).

For the molecule `COc1ccc(OC)c2c1C(=O)c1ccccc1C2=O`, the inhibition was 6.76% (inactive).

Consider `Nc1ccc(O)c2c1C(=O)c1ccccc1C2=O`, for which the inhibition is 0.25% (inactive).

For the molecule `Clc1ccc(Nc2ncn[nH]2)cc1`, the inhibition is 77.2% (inactive).

On to `Clc1cc(Cl)cc(Nc2ncn[nH]2)c1`, for which the inhibition was 5.96% (inactive).

Consider `CCCOc1ccc2c(C)c(CC(=O)OC)c(=O)oc2c1`, for which the inhibition was -2.3% (inactive).

In the case of `Cc1ccc(SCC(=O)NC(=O)NC(C)C)c(C)c1`, the inhibition is 11.6% (inactive).

Turning to `O=C(Nc1nnc(C2CC2)s1)c1cc(-c2ccccc2)nn1-c1ccccc1`, the inhibition is 43.6% (inactive).

As for `COc1ccc(NC(=S)N(Cc2ccc(Cl)cc2)Cc2ccc(C(=O)O)cc2)cc1Cl`, the inhibition was 61% (inactive).

Turning to `CC1CC(C)(C)NCc2ccccc21` (stereo unspecified), the inhibition is -9.91% (inactive).

`CC1=CC(C)(C)Nc2ccc(OC(=O)CN3C(=O)c4ccccc4C3=O)cc21`: the inhibition is -11.5% (inactive).

Take `COC(=O)c1ccc(OC(=O)c2ccco2)cc1`: the inhibition is -4.94% (inactive).

Turning to `O=C(Oc1ccc2ccccc2c1)c1ccco1`, the inhibition was 53.4% (inactive).

As to `CC1=CC(C)(C)Nc2ccc(OC(=O)c3cccnc3)cc21`, the inhibition was -2% (inactive).

Turning to `CC1CC(C)(C)NC(C)c2ccccc21` (stereo unspecified), the inhibition was -2.84% (inactive).

Consider `NS(=O)(=O)c1ccc(NC(=O)c2c(Cl)cccc2Cl)cc1`, for which the inhibition is 2.71% (inactive).

Take `O=C1CC(c2cccc(F)c2)c2c(c3ccccc3[nH]c2=O)O1` (stereo unspecified): the inhibition is 1.98% (inactive).

For the molecule `O=c1c2ccccc2nc(-c2ccccc2)n1-c1ccccc1`, the inhibition is 2.18% (inactive).

For the molecule `Cc1ccccc1-n1c(C)nc2ccccc2c1=O`, the inhibition was 2.88% (inactive).

For the molecule `CC(Nc1ccc(Cl)cc1)c1cc(Cl)ccc1O` (stereo unspecified), the inhibition is -8.64% (inactive).

For the molecule `Cc1ccc(NC(C)c2cc(Cl)ccc2O)cc1` (stereo unspecified), the inhibition was -1.72% (inactive).

As for `CSc1nc(N(C)NC(=O)c2ccccc2)c2ccccc2n1`, the inhibition is -4.21% (inactive).

Turning to `CSc1nc(N(C)NC(=O)c2ccc(F)cc2)c2ccccc2n1`, the inhibition was -5.17% (inactive).

For `O=C(NCc1ccccc1)[C@]1(C(F)(F)F)C[C@H](CCc2ccccc2)CCCO1`, the inhibition was -10.1% (inactive).

For `Nc1nn(-c2cccc(F)n2)cc1-c1ccccc1`, the inhibition is -5.22% (inactive).

As for `O=C(COc1ccc(Cl)cc1)Nc1ccccc1N1CCOCC1`, the inhibition is -1.58% (inactive).

In the case of `CCCCNC(=O)COC(=O)c1ccc(F)cc1Cl`, the inhibition is 10.1% (inactive).

Consider `CC(C)(C)NC(=O)COC(=O)c1cc(F)c(F)cc1Cl`, for which the inhibition was 38.6% (inactive).

Regarding `CCCNC(=O)COC(=O)c1cc(SC)ccc1Cl`, the inhibition was 7.67% (inactive).

`CC(C)NC(=O)COC(=O)c1cc(Br)ccc1Cl`: the inhibition was 4% (inactive).

For `CCCCNC(=O)COC(=O)c1ccc(Cl)c(S(N)(=O)=O)c1`, the inhibition was -0.33% (inactive).

With `CNC(=O)COC(=O)c1cc(F)c(F)cc1Cl`, the inhibition was 4.23% (inactive).

On to `CC(/C=C/c1ccccc1)=N\Nc1nc(-c2ccccc2)cs1`, for which the inhibition is 5.57% (inactive).

Take `CCCCn1nnc(NC(=O)c2ccc(-c3ccccc3[N+](=O)[O-])o2)n1`: the inhibition was 9.1% (inactive).
